Source: PubChem BioAssay AID651687 (Broad Institute, 2012)
“And” between values parts separate entries of the source, which are not always exact repeats. Equal values may be shown once. Hit rate of the full screen: of about 350,000 compounds, about 600 (0.17%) were called active.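 Rule for the calls: active = every replicate shows inhibition of at least 40%; inconclusive = mean inhibition at least 40% but some replicate below; inactive = the rest.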 The sample as a whole holds a higher share of actives than the screen did. More than one record can exist for a structure, and the calls need not agree.

experiment: inhibitors of PGC1a acetylation signal, primary screen, cell-based, U2OS, AlphaScreen, inhibitor mode (AID 651687); conditions: AlphaScreen anti-acetyl-lysine, at 15.6 µM, stronger effect = higher value, with virally co-expressed GCN5 acetyltransferase;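 note: 0% = neutral control wells and 100% = positive control wells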

inhibition, active:
CC/C(=N\NC(=O)c1ccccc1Cl)c1ccc(Br)s1 82.8%
COc1ccc(-c2ccc(CCC(=O)O)n2NC(=O)c2ccc(C(C)(C)C)cc2)cc1 43.5%
NC(=O)N/N=C\c1cccs1 76.7%
CC(C)NC(=O)Nc1ccc2c(c1)C(=O)N([C@@H](C)CO)C[C@@H](C)[C@H](CN(C)S(=O)(=O)c1ccccc1)OCCCC[C@@H](C)O2 124%
Cc1nc2ccccc2c(=O)n1NC(=O)c1ccc(Cl)c([N+](=O)[O-])c1 44.8%
O=[N+]([O-])c1c(NCCO)cc(Sc2nc3ccccc3s2)c2nonc12 45%
Cc1ccc(-c2c[n+](CC(=O)Nc3ccccc3)c3n2CCC3)cc1 43.3%

inhibition, -1.35% (inactive) and 58.1% (active):
N#Cc1ccc(-c2ccc(C3[C@@H]4CN(S(=O)(=O)c5ccc(F)cc5)C[C@H]3N4)cc2)cc1 (some centres not stated)

inhibition, inactive:
CN1/C(=C\C=C2\N=C(c3ccc(F)cc3)OC2=O)C(C)(C)c2ccccc21 -0.203%
O=C(O)c1ccc2c(=O)n3c(nc2c1)/C(=C/c1ccc(Cl)c([N+](=O)[O-])c1)CC3 12.5%
COCC(=O)Nc1ccc2c(c1)OC[C@@H](C)N(Cc1cocn1)C[C@@H](C)[C@@H](OC)CN(C)C2=O 11.7%
Cc1[nH]c2ccc(C(=O)N3CCN(C)CC3)cc2c1C 1.27%
C[C@@H]1CCCCO[C@@H](CN(C)C(=O)Cc2ccccc2)[C@H](C)CN([C@@H](C)CO)C(=O)c2cc(NC(=O)Nc3ccc4c(c3)OCO4)ccc2O1 -5.63%
CO[C@H]1CN(C)C(=O)c2cc(NS(=O)(=O)c3ccccc3)ccc2OC[C@H](C)N(C(=O)NC(C)C)C[C@@H]1C 8.54%
C[C@@H]1CCCCO[C@@H](CN(C)C(=O)CCCN(C)C)[C@H](C)CN([C@@H](C)CO)C(=O)c2cc(NC(=O)Nc3ccccc3)ccc2O1 20%
CC(C)NC(=O)Nc1ccc2c(c1)C(=O)N([C@@H](C)CO)C[C@H](C)[C@H](CN(C)S(=O)(=O)c1ccc(Cl)cc1)OCCCC[C@H](C)O2 -18.6%
CC(=O)N(C)C[C@@H]1Oc2ncc(C#CCc3ccccc3)cc2C(=O)N([C@H](C)CO)C[C@H]1C 2.72%
Cc1ccccc1-c1ccc([C@H]2[C@@H](CO)N3C(=O)CN(C(=O)c4ccncc4)C[C@H]23)cc1 -5.89%
N#Cc1ccc(-c2ccc(C3[C@@H]4CN(S(=O)(=O)c5ccccc5F)C[C@H]3N4)cc2)cc1 (some centres not stated) -0.54% and -4.45%
CN(C)C(=O)c1cccc(-c2ccc(C3[C@@H]4CN(S(=O)(=O)c5ccc(F)cc5)C[C@H]3N4)cc2)c1 (some centres not stated) -5.35% and -8.12%
COc1ccc(S(=O)(=O)N(C)C[C@H]2OCCCC[C@@H](C)Oc3ccc(NS(=O)(=O)c4ccc(C)cc4)cc3C(=O)N([C@@H](C)CO)C[C@@H]2C)cc1 0.06%
O=C(C[C@H]1C[C@H]2c3cc(NC(=O)CC4CC4)ccc3O[C@H]2[C@H](CO)O1)NCc1cc(F)ccc1F -0.32%
O=C(Nc1ccc2c(c1)[C@@H]1C[C@H](CC(=O)N3CCOCC3)O[C@@H](CO)[C@@H]1O2)C1CCOCC1 -6.68%
Cc1ccc(C(=O)N2CCN(S(=O)(=O)N3CCOCC3)CC2)cc1 -14.3%
CO[C@H]1CN(C)C(=O)c2cc(NC(=O)c3nc4ccccc4s3)ccc2OC[C@H](C)N(Cc2cccnc2)C[C@@H]1C 7.17%
CCOC(=O)c1ccc2[nH]c3c(c2c1)CCCC3NC=O (configuration not stated) 5%
COc1ccc(S(=O)(=O)Nc2ccc3c(c2)C(=O)N([C@H](C)CO)C[C@H](C)[C@@H](CN(C)C)OCCCC[C@H](C)O3)cc1 -0.646% and 1.73%
C[C@@H](O)C#Cc1ccc([C@H]2[C@H](CO)N3CCCCN(C(=O)c4ccc(F)cc4)C[C@@H]23)cc1 -2.34%
N#Cc1ccc(-c2ccc3c(c2)[C@H]2[C@H](CCN2Cc2ccc4c(c2)OCO4)[C@@H](CO)N3)cc1 -7%
C[C@@H](NC(=O)C[C@H]1CC[C@H]2[C@@H](COC[C@@H](O)CN2C(=O)Nc2ccccc2)O1)c1ccccc1 6.72%
COc1ccc(S(=O)(=O)Nc2ccc3c(c2)C(=O)N([C@H](C)CO)C[C@H](C)[C@@H](CN(C)Cc2ccccc2)OCCCC[C@@H](C)O3)cc1 -2.9%
C[C@H](CO)N1C[C@H](C)[C@H](CN(C)C)Oc2ncc(/C=C/c3ccccc3)cc2C1=O -8.6% and 4.49%
O=C(C[C@@H]1CC[C@@H](NS(=O)(=O)c2ccccc2)[C@H](CO)O1)NCc1ccc(Cl)c(Cl)c1 -0.169%
O=C(C[C@H]1C[C@@H]2c3cc(NC(=O)c4ccc5c(c4)OCO5)ccc3O[C@@H]2[C@@H](CO)O1)NCc1cccnc1 -3.47%
Cc1ccc(C(=O)C[n+]2cc(-c3ccccc3)n3c2CCCCC3)cc1 20.9%
COCC(=O)Nc1ccc2c(c1)OC[C@@H](C)N(C(=O)c1cnccn1)C[C@H](C)[C@@H](OC)CN(C)C2=O -1.16%
CCCN1C[C@@H](C)[C@@H](OC)CN(C)C(=O)c2cc(NC(=O)c3ccccc3)ccc2OC[C@H]1C -3.59%
O=C(CC(F)(F)F)N1C[C@H]2[C@@H](c3ccccc31)[C@H](CO)N2C(=O)Cc1cccnc1 0.596%
COc1ccc(S(=O)(=O)N(C)C[C@H]2Oc3ccc(NS(C)(=O)=O)cc3C(=O)N([C@H](C)CO)C[C@H]2C)cc1 -5.85%
O=C(C[C@@H]1CC[C@H](NC(=O)CN2CCOCC2)[C@@H](CO)O1)NCCc1ccccc1 -5.55%
C[C@@H]1CN([C@H](C)CO)C(=O)c2cccc(NC(=O)c3nc4ccccc4s3)c2O[C@@H]1CN(C)Cc1ccc(Oc2ccccc2)cc1 16.2%
C[C@@H]1CN([C@H](C)CO)C(=O)c2cc(NC(=O)c3ccccc3)ccc2O[C@@H](C)CCCCO[C@H]1CN(C)C(=O)c1ccncc1 8.37%
C[C@H](CO)N1C[C@H](C)[C@H](CN(C)Cc2ccccn2)Oc2ncc(C#CCc3ccccc3)cc2C1=O -0.518%
Cc1ccc(S(=O)(=O)N(C)C[C@H]2OCCCC[C@@H](C)Oc3ccc(NC(=O)Nc4ccc(F)cc4)cc3C(=O)N([C@@H](C)CO)C[C@H]2C)cc1 -6.65%
CCCN(C)C[C@@H]1OCCCC[C@@H](C)Oc2ccc(NC(=O)Nc3ccc(C(F)(F)F)cc3)cc2C(=O)N([C@H](C)CO)C[C@H]1C -1.97%
C/C(=C\c1ccccc1)C1NC(=O)c2c(sc3c2CCCC3)N1 (configuration not stated) 6.29%
COCC(=O)Nc1ccc2c(c1)[C@H]1C[C@H](CC(=O)NCc3cccnc3)O[C@H](CO)[C@H]1O2 5.71%
O=C(C[C@@H]1C[C@@H]2c3cc(NC(=O)Nc4ccccc4F)ccc3O[C@@H]2[C@@H](CO)O1)NCCc1ccccc1 9.83%
COc1ccc(NC(=O)N2CC[C@@H]3[C@@H](CO)N(C)c4ccc(-c5cccc(F)c5)cc4[C@@H]32)cc1 10.2%
CCS(=O)(=O)NCC[C@H]1CC[C@@H](NC(=O)Nc2cc(Cl)cc(Cl)c2)[C@@H](CO)O1 -5.94%
COCC(=O)N1CC2(CN(C(=O)c3cccnc3)C2)c2c([nH]c3cc(OC)ccc23)[C@H]1CO 3.03%
Cc1noc(C)c1NC(=O)Nc1ccc2c(c1)CC(=O)N([C@@H](C)CO)C[C@@H](C)[C@H](CN(C)C(=O)NC1CCCCC1)O2 0.249%
C[C@H](O)C#Cc1ccc([C@H]2[C@H](CO)N3CCCCN(C(=O)c4ccc(F)cc4)C[C@@H]23)cc1 -4.78%
CCCNC(=O)C[C@H]1CC[C@@H]2[C@H](COC[C@H](O)CN2S(=O)(=O)c2ccccc2F)O1 -0.728%
C[C@H]1CN([C@@H](C)CO)C(=O)c2cccc(NC(=O)Nc3ccccc3)c2O[C@H]1CN(C)S(=O)(=O)c1ccc(F)cc1 -3.23%
C[C@@H]1CN([C@@H](C)CO)S(=O)(=O)c2ccc(-c3cccc(F)c3)cc2O[C@@H]1CN(C)S(=O)(=O)c1ccccc1 5.85%
CCCN1C[C@@H](C)[C@H](OC)CN(C)C(=O)c2cc(NC(=O)CC)ccc2OC[C@@H]1C 3.35%
Cc1nc(=O)c(-c2ccccc2)c(C)n1-c1ccc(Br)cc1 -2.67%
CO[C@H](C(=O)N(C)C[C@@H]1OCc2ccccc2-c2c(n(C)c3ccccc23)C(=O)N([C@@H](C)CO)C[C@H]1C)c1ccccc1 -1.42%
CC(C)NC(=O)N(C)C[C@H]1Oc2c(NS(C)(=O)=O)cccc2C(=O)N([C@@H](C)CO)C[C@H]1C 3.18%
C[C@H](CO)N1C[C@H](C)[C@@H](CN(C)C(=O)Cc2ccccn2)Oc2cc(-c3cccc(C(=O)N(C)C)c3)ccc2S1(=O)=O 0.377%
COc1ccc(-c2cnc3c(c2)C(=O)N([C@@H](C)CO)C[C@H](C)[C@@H](CN(C)C(=O)C2CC2)O3)cc1 -1.45%
C[C@@H]1CN([C@@H](C)CO)C(=O)c2cccc(NC(=O)c3ccc(-c4nccs4)cc3)c2O[C@H]1CN(C)C(=O)Nc1ccccc1 -1.84%
Cc1ccc(S(=O)(=O)NC[C@H]2CC[C@@H]3[C@@H](CN3Cc3ccccc3C(=O)O)O2)cc1 -6.11%
COCCCn1c(CCC(=O)O)ccc1-c1ccc(F)cc1 -1.42%
COc1ccccc1CN1[C@@H]2CNC[C@H]1C2c1ccc(-c2cccc(C#N)c2)cc1 (some centres not stated) 1.68% and -10%
C[C@@H]1CN([C@H](C)CO)C(=O)c2cc(NC(=O)Nc3ccc(F)cc3)ccc2O[C@@H](C)CCCCO[C@@H]1CN(C)S(=O)(=O)c1cn(C)cn1 -2.5%
C[C@H](CO)N1C[C@H](C)[C@H](CN(C)S(=O)(=O)c2cn(C)cn2)Oc2c(NC(=O)c3ccncc3)cccc2C1=O -3.09%
CCNC(=O)C[C@@H]1CC[C@@H]2[C@H](COc3ccc(NC(=O)Nc4cccc(C)c4)cc3C(=O)N2C)O1 0.938%
COC(=O)C[C@H]1CC[C@@H]2[C@@H](COc3ccc(NC(=O)Nc4ccc(Cl)cc4)cc3C(=O)N2C)O1 -4.91%
C[C@H](CO)N1C[C@H](C)[C@@H](CN(C)S(=O)(=O)c2cccs2)OCc2ccccc2-c2ccccc2C1=O -0.156%
COc1ccc2c3c([nH]c2c1)[C@H](CO)N(Cc1ccccc1OC)CC31CCN(S(=O)(=O)c2ccccc2)CC1 8.15%
